Measured values reported in PubChem BioAssay AID504773 (Broad Institute, 2011).
Potency and affinity values are given separately. Activity calls are given as the source filed them.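 The calls were made as follows: active = polarization signal falls with dose and the fitted half-maximal concentration is at or below ten times the sample's top valid dose; inconclusive = flat curve at 30 to 70% inhibition, or poor fit; inactive = signal rises, flat within 30%, or potency beyond limit.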

Biological target: Golgi-associated PDZ and coiled-coil motif-containing protein (Homo sapiens) (UniProt Q9HD26)
Test: CAL PDZ peptide-binding inhibitors, dose response, biochemical, fluorescence polarization, Cerulean-tagged CAL PDZ, cherry-picks (AID 504773)

O=C(c1ccccc1Cl)N(Cc1ccc(Cl)c(Cl)c1)N1C(=O)CCCC1=O
outcome: inactive

CCc1noc(C)c1C(=O)N1CCCC(CCC(=O)NCc2ccc(F)c(F)c2)C1 (configuration not stated)
outcome: inactive

CC1=C(C#N)C(Nc2ccc(Cl)cn2)(C(F)(F)F)C(=O)N1 (configuration not stated)
outcome: inactive

S=C(NCCc1ccccc1)NC1CCC(NC(=S)NCCc2ccccc2)CC1 (configuration not stated)
outcome: inactive

N#C/C(=C\c1c[nH]c2ccccc12)C(=O)NC1CC1
outcome: inactive

Cc1ccc2nc(NCc3ccc(F)cc3)c3nncn3c2c1
outcome: inactive

Cc1nn(C)c(C)c1S(=O)(=O)N1CCC(CO)(CC2CCCCO2)CC1 (configuration not stated)
outcome: inactive

CCN(CC)S(=O)(=O)c1cc(C(=O)Oc2ccccc2OC)ccc1OC
outcome: inactive

Cn1nc(C(=O)N2CCCc3ccccc32)c2ccccc2c1=O
outcome: inactive

CN1CCN(c2ccccc2NC(=O)c2ccc(N3CCCC3)c([N+](=O)[O-])c2)CC1
outcome: inactive

C=CCNC(=O)CC1Nc2c3ccccc3nc(=S)n2C1=O (configuration not stated)
outcome: inactive

COc1ccc(C(=O)c2ccc(C)cc2)c(OC)c1OC
outcome: inactive

CC(=O)Nc1ccc(Nc2ccc3nonc3c2[N+](=O)[O-])cc1
outcome: inactive

CSc1ccc(CNCCCSc2ncccn2)cc1
outcome: inactive

CCc1nc(SCC(=O)c2ccccc2)c2c(=O)n(C)c(=O)n(C)c2n1
outcome: inactive

COc1ccc(NC(=O)c2ccc3c(c2)NC(=O)CO3)cc1OC
outcome: inactive

O=C(CCN1C(=O)c2ccccc2C1=O)CN1CCOCC1
outcome: inactive

COc1cc(NC(=O)c2cccs2)ccc1NC(=O)c1ccccc1Cl
outcome: inactive

O=c1c2cc3c(cc2[nH]c(=S)n1CCN1CCOCC1)OCO3
outcome: inactive

CC1CCN(CCCNC(=O)c2ccc3c(=O)n(Cc4ccc(Cl)cc4)c(=S)[nH]c3c2)CC1
outcome: inactive

COc1cc([N+](=O)[O-])ccc1NC(=O)CN1CCN(C(=O)c2ccco2)CC1
outcome: inactive

O=C(c1cccs1)N1CCN(C(=O)N2CCOCC2)CC1
outcome: inactive

Cc1cccc(Nc2nc(-c3ccc(F)cc3)cs2)n1
outcome: inactive

O=C(CN1CC[n+]2c(-c3cccs3)csc21)c1ccc(-c2ccccc2)cc1
outcome: inactive

COc1ccc(/C=N/NC(=O)c2cccc(C(F)(F)F)c2)cc1
outcome: inactive

CC1CCN(c2nc3c(c(=O)n(C)c(=O)n3C)n2CCSc2nc3ccccc3s2)CC1
outcome: inactive

COC(=O)CN1C(=O)C(O)=C(C(C)=O)C1c1ccc([N+](=O)[O-])cc1 (configuration not stated)
outcome: inactive

CC(=O)c1ccc(S(=O)(=O)N2CCN(c3ccccc3F)CC2)cc1
outcome: inactive

CSc1ccccc1NC(=O)C1CC(c2c(F)cccc2Cl)=NO1 (configuration not stated)
outcome: inactive

O=[N+]([O-])c1ccccc1S(=O)(=O)NC1CCCCCCC1
outcome: inactive

O=C(NCCN1C(=O)S/C(=C\c2ccc(Cl)c(Cl)c2)C1=O)C1COc2ccccc2O1 (configuration not stated)
outcome: inactive

COc1cccc(-c2cccc(NC(=O)C3CCN(Cc4ccc(CO)o4)CC3)c2)c1
outcome: inactive

CN(C)c1ccc(P(=O)(OC2CCCCC2)C(O)c2cccnc2)cc1 (configuration not stated)
outcome: inactive

CCNC(=S)N1CCc2cc(OC)c(OC)cc2C1COc1ccc(OC)cc1 (configuration not stated)
outcome: inactive

O=C(NC(Cc1c[nH]c2ccccc12)C(=O)O)/C(=C/c1ccc(F)cc1)NC(=O)c1ccccc1 (configuration not stated)
outcome: inactive

O=C(Nc1cc(Cl)ccc1N1CCOCC1)c1ccc2c(c1)OCCO2
outcome: inactive

CCN(CC)CCn1c(SCC(=O)NCc2ccccc2)nc2c(sc3ccccc32)c1=O
outcome: inactive
